“And” between values parts separate entries of the source, which are not always exact repeats. Equal values may be shown once. Inconclusive results are not listed. Some compounds were tested as several samples or in several runs, with calls that do not always agree. The source made the active and inactive calls. Unless noted, the call rests on the fitted dose curve; in most records, active means well fitted curve in the direction sought with a large enough effect in the repeat runs; inconclusive means weak or mixed curves; inactive means no such curve, though single readings can be large; an effect the other way counts as inactive or inconclusive.

This note sets out measurements from PubChem BioAssay (Tox21).

The nature of assay [1]: qHTS assay to identify small molecule antagonists of the estrogen related receptor (ERR) signaling pathway from Tox21 library - cell viability counter screen (AID 1224834). Further: nearly all actives have a fitted effect of over 30% in size. Further: potency means the concentration at half of the fitted maximal effect. Put shortly: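 Counter screen run in ERR cells (2,000 cells/well): cells pre-incubated 6 h, then treated with compounds for 17.5 h at 37 C. Fluorescence was read 30 min after CellTiter-Fluor addition.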
For orientation: In qHTS, concentration-response curves come from the screen itself.

The target of assay [2] is Luciferin 4-monooxygenase (Photinus pyralis) (UniProt P08659). Kind of assay: qHTS assay to identify small molecule inhibitors of firefly luciferase (AID 1224835). Further: nearly all actives have a fitted effect of over 25% in size. Further: potency means the concentration at half of the fitted maximal effect. Put shortly:
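Inhibition of purified Photinus luciferase is measured by luminescence. Substrate levels (D-luciferin, ATP) sit at their KM values. Each compound is tested in a concentration series.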

Assay [3] is described as follows: qHTS assay to identify small molecule agonists of the constitutive androstane receptor (CAR) signaling pathway - cell viability counter screen (AID 1224836). Further: nearly all actives have a fitted effect of over 45% in size. Put shortly: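 Compound titrations (15 concentrations) went onto HepG2-CYP2B6-hCAR cells 4 h after seeding, alongside PK11195 at a final 0.75 uM; a 23 h, 37 C/5% CO2 incubation preceded CellTiter-Fluor viability measurement.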

For assay [4], the target named is Nuclear receptor subfamily 1 group I member 3 (Homo sapiens) (UniProt Q14994). The experiment in a line: qHTS assay to identify small molecule antagonists of the constitutive androstane receptor (CAR) signaling pathway (AID 1224838). Further: nearly all actives have a fitted effect of over 40% in size. The method in brief:
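Inhibition of CITCO-driven (50 nM final) CYP2B6 reporter expression is measured in HepG2 cells stably carrying hCAR. Fifteen compound concentrations are applied for 24 h at 37 C, followed by luciferase luminescence.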

Assay [5] shares this target. The experiment in a line: qHTS assay to identify small molecule agonists of the constitutive androstane receptor (CAR) signaling pathway (AID 1224839). Further: nearly all actives have a fitted effect of over 15% in size. Further: potency means the concentration at half of the fitted maximal effect. The method in brief: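 In this screen, CAR-driven CYP2B6 promoter activity is measured by luminescence in HepG2-CYP2B6-hCAR cells after 24 h with test compounds and 0.75 uM PK11195 (final concentration).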
Assay [6] can be described thus: qHTS assay to identify small molecule antagonists of the estrogen related receptor signaling pathway with the pleiotropic PPARgamma coactivator (PGC) from Tox21 10K library - cell viability counter screen (AID 1224840; active means well fitted cell-killing curve with a large enough effect in the repeat runs, not every such curve was filed as active; further: nearly all actives have a fitted effect of over 40% in size). The method in brief:
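Readout: fluorescence intensity from CellTiter-Fluor after 30 min at 37 C/5% CO2. Preceded by 17.5 h treatment of PGC/ERR cells with DMSO-dissolved compounds, added 6 h post-seeding.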

Assay [7] addresses Thyrotropin receptor (Homo sapiens) (UniProt P16473). The experiment in a line: qHTS assay to identify small molecule agonists of the thyroid stimulating hormone receptor (TSHR) signaling pathway (AID 1224843; calls by dose curve; further: nearly all actives have a fitted effect of over 45% in size). The method in brief: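 A cell-based cAMP HTRF format was run in TSHR-transfected HEK293 cells, 800 per well. Treatment: 30 min, room temperature. Detection: 1 h with labelled cAMP and anti-cAMP cryptate. Concentration-response over 15 points, three replicates.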

A short description of assay [8]: qHTS assay to identify small molecule agonists of the hypoxia (HIF-1) signaling pathway - cell viability counter screen (AID 1224844; calls by dose curve; further: nearly all actives have a fitted effect of over 50% in size). Put shortly:
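In this counter screen, HRE-bla ME-180 cell viability after 17 hrs of compound exposure at 37C was read by CellTiter-Glo luminescence, multiplexed with the beta-lactamase reporter measurement.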

The nature of assay [9]: qHTS assay to identify small molecule agonists of H2AX (AID 1224845; active means well fitted activation curve with a large enough effect in the signal ratio in the repeat runs, not every such curve was filed as active; the % refers to the signal ratio). Put shortly:
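Phospho-H2AX Ser139 measured by HTRF (ex 320 nm; em 665 and 620 nm) after 24 hr antibody incubation. Compounds, 15 concentrations, 0.76% DMSO, were applied to CHO-K1 cells for 3hr at 37C before lysis.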

Assay [10] can be described thus: qHTS assay to identify small molecule agonists of the hypoxia (HIF-1) signaling pathway (AID 1224846; active means well fitted activation curve with a large enough effect in the signal ratio in the repeat runs, not every such curve was filed as active; the % refers to the signal ratio). The method in brief:
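ME-180 HRE-bla reporter cells; compounds in DMSO, 17 h at 37C; read-out beta-lactamase via CCF4-AM FRET.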

Assay [11] in a line: qHTS assay to identify small molecule agonists of H2AX - cell viability counter screen (AID 1224847; calls by dose curve; further: top concentration of the series differs between compounds; nearly all actives have a fitted effect of over 30% in size). Put shortly:
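Read-out: CellTiter-Glo luminescence, 30 min RT. Cells: wild-type CHO-K1, 1000/well, 10% FBS, plated overnight at 37C. Treatment: 15 concentrations, 3 hr, 37C, 0.76% DMSO.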

Assay [12] is described as follows: qHTS RealTime-Glo MT Cell Viability Assay in HepG2 cells - 24 hour (AID 1224867). Further: nearly all actives have a fitted effect of over 50% in size. The method in brief:
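Cell number in HepG2 cultures estimated from NanoLuc luminescence generated by metabolic reduction of a prosubstrate by living cells. The homogeneous, nonlytic format allowed repeated reads at 0, 8, 16, 24, 32 and 40 h of compound exposure.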

The nature of assay [13]: qHTS RealTime-Glo MT Cell Viability Assay in HEK293 cells - 32 hour (AID 1224868). Further: top concentration of the series differs between compounds; nearly all actives have a fitted effect of over 50% in size. The method in brief:
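Homogeneous bioluminescent viability format in HEK293 cells (600 cells/well). Following 5 h at 37 C/5% CO2, 23 nL compound was pintooled; the signal was measured repeatedly during 40 h incubation.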

Assay [14] can be described thus: A CellTox Green Cytotoxicity Assay to monitor cytotoxicity in HEK293 cells - 0 hour (AID 1224869). Further: nearly all actives have a fitted effect of over 50% in size. Put shortly:
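Real-time, in one plate: 600 HEK293 cells/well with dead-cell DNA dye, pinned compound after 5 h, 37 C incubation over 40 h; viable cells give no appreciable fluorescence.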

A short description of assay [15]: qHTS assay to identify small molecule antagonists of the constitutive androstane receptor (CAR) signaling pathway - cell viability counter screen (AID 1224837). Further: nearly all actives have a fitted effect of over 45% in size. The method in brief: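 CITCO at 50 nM final was added alongside compounds (15 concentrations) to double-stable hCAR/CYP2B6-2.2kb HepG2 cells. Following 23 hr at 37 C, cell viability was quantified by CellTiter-Fluor fluorescence intensity.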

The nature of assay [16]: qHTS assay to identify small molecule antagonists of the estrogen related receptor signaling pathway with the pleiotropic PPARgamma coactivator (PGC) from Tox21 10K library (AID 1224841; call rule not given here; further: potency means the concentration at half of the fitted maximal effect). Put shortly:
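One-Glo luminescence, measured after half an hour at room temperature, quantified reporter output of PGC/ERR cells. These had been plated at 2,000 per well, incubated 6 h, dosed with compounds in DMSO, then kept 18 h at 37 C.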

Assay [17] is described as follows: qHTS assay to identify small molecule agonists of the estrogen related receptor signaling pathway with the pleiotropic PPARgamma coactivator (PGC) from Tox21 10K library (AID 1224842). Further: nearly all actives have a fitted effect of over 15% in size. Put shortly: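 Luminescence from One-Glo (30 min, room temperature) measured after PGC/ERR cells had 18 h at 37 C with pinned compound (23 nL in DMSO). Cells had been seeded at 2,000 per well and pre-incubated 6 h.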

Assay [18] can be described thus: qHTS assay to identify small molecule antagonists of the estrogen related receptor (ERR) signaling pathway from Tox21 library (AID 1224848). Further: nearly all actives have a fitted effect of over 50% in size. Further: potency means the concentration at half of the fitted maximal effect. Put shortly: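 ERR cell line, 2,000 cells/well. 6 h settle, then compound (DMSO) added; 18 h at 37 C; ONE-Glo luminescence after 30 min RT.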
Assay [19] is described as follows: qHTS assay to identify small molecule agonists of the estrogen related receptor (ERR) signaling pathway from Tox21 library (AID 1224849; calls by dose curve; further: nearly all actives have a fitted effect of over 15% in size). The settings on record: ERR reporter cell line, ONE-Glo luciferase, 18 h. Put shortly: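 Luciferase activity in ERR pathway reporter cells served as the agonist readout; exposure lasted 18 h at 37 C, with ONE-Glo detection after 30 min at room temperature.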
On the % scale 0 is the no-effect control and ±100 the full control effect.

Chain of Luciferin 4-monooxygenase (Photinus pyralis) (P08659 whole entry, looked up): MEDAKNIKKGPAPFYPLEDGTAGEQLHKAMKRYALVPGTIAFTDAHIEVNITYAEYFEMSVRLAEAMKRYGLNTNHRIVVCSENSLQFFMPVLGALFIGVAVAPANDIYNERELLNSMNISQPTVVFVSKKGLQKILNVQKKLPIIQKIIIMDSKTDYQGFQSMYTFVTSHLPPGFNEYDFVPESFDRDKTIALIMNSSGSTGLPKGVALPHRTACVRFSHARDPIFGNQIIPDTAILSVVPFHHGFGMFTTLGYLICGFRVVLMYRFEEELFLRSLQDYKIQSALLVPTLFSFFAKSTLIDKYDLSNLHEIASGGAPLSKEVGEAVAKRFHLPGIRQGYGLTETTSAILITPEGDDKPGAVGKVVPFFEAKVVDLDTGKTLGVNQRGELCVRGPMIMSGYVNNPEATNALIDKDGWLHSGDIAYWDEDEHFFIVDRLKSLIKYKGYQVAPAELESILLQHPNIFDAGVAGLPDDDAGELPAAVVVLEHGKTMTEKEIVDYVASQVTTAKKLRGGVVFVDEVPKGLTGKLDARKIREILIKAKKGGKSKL
Chain of Thyrotropin receptor (Homo sapiens) (P16473 whole entry, looked up): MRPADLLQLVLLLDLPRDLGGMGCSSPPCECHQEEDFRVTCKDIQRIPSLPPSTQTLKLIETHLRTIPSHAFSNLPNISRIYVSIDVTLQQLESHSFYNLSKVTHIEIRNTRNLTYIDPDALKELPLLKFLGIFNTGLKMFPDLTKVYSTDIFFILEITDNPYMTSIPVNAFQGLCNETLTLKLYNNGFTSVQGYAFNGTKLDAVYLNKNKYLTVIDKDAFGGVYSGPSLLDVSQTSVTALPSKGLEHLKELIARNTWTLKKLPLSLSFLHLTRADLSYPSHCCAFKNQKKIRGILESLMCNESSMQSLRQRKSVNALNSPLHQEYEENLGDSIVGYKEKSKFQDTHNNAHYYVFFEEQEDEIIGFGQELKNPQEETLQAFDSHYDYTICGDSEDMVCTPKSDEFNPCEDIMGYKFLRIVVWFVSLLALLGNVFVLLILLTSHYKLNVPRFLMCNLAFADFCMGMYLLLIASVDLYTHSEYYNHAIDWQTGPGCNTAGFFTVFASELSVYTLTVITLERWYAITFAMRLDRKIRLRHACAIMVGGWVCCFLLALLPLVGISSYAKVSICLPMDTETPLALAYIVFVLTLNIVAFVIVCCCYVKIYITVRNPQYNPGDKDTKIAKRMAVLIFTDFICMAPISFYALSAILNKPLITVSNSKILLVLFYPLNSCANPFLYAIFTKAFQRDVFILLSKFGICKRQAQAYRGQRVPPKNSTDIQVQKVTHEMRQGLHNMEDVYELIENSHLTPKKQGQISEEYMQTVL
Chain of Nuclear receptor subfamily 1 group I member 3 (Homo sapiens) (Q14994 whole entry, looked up): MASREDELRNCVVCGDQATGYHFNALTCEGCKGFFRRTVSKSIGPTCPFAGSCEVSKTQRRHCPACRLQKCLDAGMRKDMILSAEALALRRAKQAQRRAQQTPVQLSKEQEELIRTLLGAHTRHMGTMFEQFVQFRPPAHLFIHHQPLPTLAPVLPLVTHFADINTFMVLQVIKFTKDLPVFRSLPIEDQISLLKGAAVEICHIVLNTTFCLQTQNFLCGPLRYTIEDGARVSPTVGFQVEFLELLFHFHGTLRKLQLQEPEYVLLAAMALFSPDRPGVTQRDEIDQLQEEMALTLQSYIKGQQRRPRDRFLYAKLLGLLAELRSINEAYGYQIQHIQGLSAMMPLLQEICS

With `CC(=O)/C=C/c1ccccc1`, the Potency entry in [1], in assay [2], in assay [3], in assay [4], in assay [5] and in [6] was “inactive” each time. For the same molecule, the Potency result in assay [7], in [8], in [9], in [11], in assay [13] and in [14] was “inactive” each time. Further, the result in assay [10] and in assay [12] was inactive.
As to `C=C(C)C(=O)OCC(CC)CCCC` (centres undefined), the Potency in assay [1] is 55.5 µM (active) and inactive; in [16], 31.2 µM (active) and inactive; in [18], 24.8 µM (active) and inactive. Further, the Potency entry in [2], in [3], in [15], in assay [17], in [7] and in assay [9] was “inactive” throughout. Further, the Potency result in [11], in [13] and in [14] was “inactive” in each case. Further, the molecule was classed as inactive in assay [10] and in assay [12]. In [19] (at 92.4 µM (top of the series)), the activity change, positive = activation was -78.2% (inactive) and 4.6% (inactive).
On to `CNc1cnn(-c2cccc(C(F)(F)F)c2)c(=O)c1Cl`, for which the Potency entry in assay [1], in [3], in assay [15], in assay [4], in assay [8] and in [9] was “inactive” throughout. The Potency entry in assay [11] and in assay [13] was “inactive” each time. Further, the Potency was 34.3 µM (active) and 39.9 µM (active) in assay [2]; 16.6 µM (active) and 24.3 µM (active) in [5]. For the same molecule, the molecule was classed as inactive in assay [10] and in assay [12].
Regarding `CSc1nnc(C(C)(C)C)c(=O)n1N`, the Potency result in assay [1], in assay [2], in [3], in assay [4], in assay [5] and in assay [6] was “inactive” throughout. Further, the Potency result in [7], in assay [8], in assay [9], in assay [11] and in assay [13] was “inactive” throughout. Also, the outcome in [10] and in assay [12] was inactive.
As for `CNC(=O)O/N=C/C(C)(C)S(C)(=O)=O`, the Potency entry in assay [1], in assay [2], in [3], in assay [15], in [4] and in [5] was “inactive” throughout. For the same molecule, the Potency result in assay [9], in assay [13] and in assay [14] was “inactive” throughout. Besides, the molecule was classed as inactive in assay [10] and in assay [12].
`CN1C(=O)CCS(=O)(=O)C1c1ccc(Cl)cc1` (centres undefined): the Potency entry in [1], in [2], in [3], in [15], in assay [7] and in [8] was “inactive” each time. In addition, the Potency entry in assay [9], in [11] and in assay [13] was “inactive” each time. In assay [12], the molecule was called inactive.
For `O=C(O)c1cc(Oc2ccc(C(F)(F)F)cc2Cl)ccc1[N+](=O)[O-]`, the Potency entry in [1], in assay [2], in assay [3], in [15], in assay [6] and in [17] was “inactive” in each case. The Potency entry in assay [7], in assay [8], in assay [9], in [18] and in assay [13] was “inactive” each time. For the same molecule, in assay [16], the Potency result was “inactive and 68.9 µM (active)”. Also, the result in assay [10] and in [12] was inactive. Also, the activity change, positive = activation in assay [19] (at 42.5 µM (top of the series)) is 9.01% (inactive); in assay [19] (at 92.4 µM (top of the series)) it was -1% (inactive) and -14.6% (inactive) and -4.43% (inactive).
In the case of `CCCOC(=O)c1ccccc1C(=O)OCCC`, the Potency entry in assay [1], in assay [2], in assay [3], in assay [15], in assay [8] and in assay [9] was “inactive” throughout. Besides, the Potency result in assay [13] and in [14] was “inactive” throughout. Also, the call in assay [10] and in [12] was inactive.
On to `Nc1nc(N)nc(NC2CC2)n1`, for which the Potency entry in assay [1], in assay [2], in assay [3], in assay [15], in assay [6] and in assay [16] was “inactive” each time. The Potency result in assay [17], in assay [7], in assay [8], in assay [9], in assay [11] and in assay [18] was “inactive” in each case. In addition, the Potency entry in assay [13] and in assay [14] was “inactive” each time. The molecule was called inactive in [10] and in assay [12]. In addition, the activity change, positive = activation in assay [19] (at 42.5 µM (top of the series)) was 7.96% (inactive); in assay [19] (at 92.4 µM (top of the series)) it was -4.5% (inactive) and 0.923% (inactive).
